Results on 36 compounds are retold here after the supplement of paper PMC9925115.

SMILES strings stand for the structures. ± gives the uncertainty stated by the source.

In one assay the test system is FLX1. Description: cell viability z-score within plate (CellTiter-Glo), mean of 3 biological replicates; higher = higher viability relative to plate (less growth inhibition). The settings on record: 2 µM; time (hr): 120. The protocol:
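FLX1 fibrolamellar carcinoma cells (DNAJB1-PRKACA fusion), 600 cells/well in 384-well plates, treated with a Selleck kinase inhibitor library (L1200) at 2 uM for 5 days (120 hr); viability by CellTiter-Glo. A z-score was computed within each plate and averaged over three biological replicates.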
On the technique in general: In ATP-based viability assays light output follows the ATP content of the culture.

Assay [1] concerns FLX1 + dox-induced PRKAR1A G325D. Nature of the assay: difference in log2 fold change of viability vs plate median (dox-induced PRKAR1A G325D minus uninduced); higher = compound less effective when PKA is inhibited. The following applies: concentration: not stated (2 or 5 uM); 5 days. The protocol:
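For each plate a log2 fold change vs the plate median was derived, and the values without dox were subtracted from those with dox, averaged over three biological replicates.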

Turning to `CCN(CC)CCCCNc1ncc2cc(-c3cc(OC)cc(OC)c3)c(NC(=O)NC(C)(C)C)nc2n1`, in the assay with FLX1, the “cell viability z-score within plate” value is -0.321 ± 0.21. Moreover, the “difference in log2 fold change of viability” value (“difference in log2 fold change” below) in assay [1] was -0.527.

As to `CC(C)n1nc(-c2ccc3oc(N)nc3c2)c2c(N)ncnc21`, in the assay with FLX1, the “cell viability z-score within plate” value amounted to 0.871 ± 0.17. Moreover, in assay [1], the “difference in log2 fold change” value was -0.0452.

`COc1cc2ncnc(Nc3ccc(F)c(Cl)c3)c2cc1OCCCN1CCOCC1` [Gefitinib (ZD1839)]: the “cell viability z-score within plate” value with FLX1 is -1.17 ± 1.2. Besides, the “difference in log2 fold change” value in assay [1] was -0.198.

Take `CCn1c(N)c(C(=O)NC)c(=O)c2ccc(C#CC(C)(O)COC)nc21` (configuration not stated): the “cell viability z-score within plate” value in the assay with FLX1 is -1.49 ± 1.7. In addition, the “difference in log2 fold change” value in assay [1] worked out at 0.0292.

For the compound `CCC[C@H](NC(=O)/C(C#N)=C/c1cccc(Br)n1)c1ccccc1` [Degrasyn (WP1130)], the “cell viability z-score within plate” value with FLX1 was -0.0534 ± 0.15. Also, the “difference in log2 fold change” value in assay [1] was determined as 0.135.

Take `O=C(/C=C/c1ccc2ccccc2n1)c1ccncc1`: the “cell viability z-score within plate” value in the assay with FLX1 was found to be 0.276 ± 0.49. Besides, the “difference in log2 fold change” value in assay [1] was -0.467.

With `Cc1cnc(Nc2ccc(OCCN3CCCC3)cc2)nc1Nc1cccc(S(=O)(=O)NC(C)(C)C)c1`, in the assay on FLX1, the “cell viability z-score within plate” value was -0.235 ± 0.43. In addition, the “difference in log2 fold change” value in assay [1] was -0.00786.

For the compound `CN(C)CCCn1cc(C2=C(c3c[nH]c4ccccc34)C(=O)NC2=O)c2ccccc21`, the “cell viability z-score within plate” value with FLX1 was -0.651 ± 0.3. Also, the “difference in log2 fold change” value in assay [1] was -0.243.

Consider `Nc1ccc(-c2ccc3ncc4ccc(=O)n(-c5cccc(C(F)(F)F)c5)c4c3c2)cn1` [Torin 2], for which the “cell viability z-score within plate” value with FLX1 was 0.796 ± 0.29. For the same compound, the “difference in log2 fold change” value in assay [1] was 0.605.

For `COc1ccc(-c2ccc3ncc4c(c3c2)n(-c2ccc(N3CCNCC3)c(C(F)(F)F)c2)c(=O)n4C)cn1`, the “cell viability z-score within plate” value with FLX1 was 0.514 ± 0.38. Besides, the “difference in log2 fold change” value in assay [1] came out at 0.174.

As for `O=C(NOCC1CC1)c1ccc(F)c(F)c1Nc1ccc(I)cc1Cl`, the “cell viability z-score within plate” value in the assay on FLX1 was determined as 0.606 ± 0.25. Moreover, the “difference in log2 fold change” value in assay [1] was 0.453.

As for `CNC(=O)c1ccccc1Nc1nc(Nc2ccc(N3CCOCC3)cc2OC)ncc1Cl`, the “cell viability z-score within plate” value in the assay with FLX1 was determined as 1.3 ± 1.2. For the same compound, the “difference in log2 fold change” value in assay [1] is -1.51.

Take `C[C@H](NC(=O)/C(C#N)=C/c1cccc(Br)n1)c1ccccc1`: in the assay on FLX1, the “cell viability z-score within plate” value is 0.427 ± 0.59. The “difference in log2 fold change” value in assay [1] is -0.381.

Take `Cn1c(Nc2ccc(C(F)(F)F)cc2)nc2cc(Oc3ccnc(-c4ncc(C(F)(F)F)[nH]4)c3)ccc21`: the “cell viability z-score within plate” value in the assay on FLX1 was determined as 0.193 ± 0.26. For the same compound, the “difference in log2 fold change” value in assay [1] is -0.588.

On to `CCCCCCCCCCCCc1ccc(S(=O)(=O)Nc2nncs2)cc1`, for which, in the assay with FLX1, the “cell viability z-score within plate” value amounted to 1.17 ± 0.77. Further, the “difference in log2 fold change” value in assay [1] came to 0.132.

Take `CN1CCN(c2nc(C3=C(c4c[nH]c5ccccc45)C(=O)NC3=O)c3ccccc3n2)CC1` [Sotrastaurin]: in the assay on FLX1, the “cell viability z-score within plate” value turned out to be 0.764 ± 0.47. For the same compound, in assay [1], the “difference in log2 fold change” value is -0.157.

Consider `COc1cc2nccc(Oc3ccc(NC(=O)NC4CC4)c(Cl)c3)c2cc1C(N)=O` [Lenvatinib (E7080)], for which the “cell viability z-score within plate” value with FLX1 is -0.399 ± 0.11. Moreover, the “difference in log2 fold change” value in assay [1] is -0.0902.

As to `O=C1NC(=O)C(c2ccccc2[N+](=O)[O-])=C1Nc1ccc(O)c(Cl)c1`, in the assay with FLX1, the “cell viability z-score within plate” value was determined as 0.229 ± 0.58. Besides, the “difference in log2 fold change” value in assay [1] was -0.00686.

Turning to `CNC(=O)c1ccc(C)c(-n2c(C)cc(OCc3ccc(F)cc3F)c(Br)c2=O)c1`, the “cell viability z-score within plate” value in the assay with FLX1 is 0.325 ± 0.62. Also, the “difference in log2 fold change” value in assay [1] came out at 0.455.

Take `COc1ccccc1-c1cc(Nc2cccc(CS(N)(=O)=O)c2)ncn1`: the “cell viability z-score within plate” value in the assay with FLX1 came out at 0.545 ± 1.1. Also, the “difference in log2 fold change” value in assay [1] was found to be 0.055.

For `Cc1ccccc1CN1C2=NCCN2C(=O)C2=C1CCN(Cc1ccccc1)C2` [TIC10 Analogue], in the assay on FLX1, the “cell viability z-score within plate” value came to 0.481 ± 0.4. Also, in assay [1], the “difference in log2 fold change” value was -0.0375.

`C[C@@H](Oc1cc(-n2cnc3ccc(CN4CCN(C)CC4)cc32)sc1C(N)=O)c1ccccc1C(F)(F)F`: in the assay on FLX1, the “cell viability z-score within plate” value came to 0.737 ± 0.18. Besides, the “difference in log2 fold change” value in assay [1] was -0.2.

Regarding `CC(C)NC[C@@H](C(=O)N1CCN(c2ncnc3c2[C@H](C)C[C@H]3O)CC1)c1ccc(Cl)cc1` [Ipatasertib (GDC-0068)], the “cell viability z-score within plate” value in the assay on FLX1 was found to be 1.05 ± 0.14. The “difference in log2 fold change” value in assay [1] was 0.54.

With `CN(C)CCOc1ccc(-c2nc(-c3ccncc3)c(-c3ccc4c(c3)CC/C4=N\O)[nH]2)cc1`, the “cell viability z-score within plate” value in the assay on FLX1 was determined as 0.259 ± 0.2. Moreover, the “difference in log2 fold change” value in assay [1] was -1.73.

Turning to `Cc1[nH]nc2ccc(-c3cncc(OC[C@@H](N)Cc4ccccc4)c3)cc12`, the “cell viability z-score within plate” value in the assay on FLX1 is 0.657 ± 0.13. In addition, the “difference in log2 fold change” value in assay [1] came out at 0.18.

As for `O=c1c(O)c(-c2ccc(O)c(O)c2)oc2cc(O)cc(O)c12` [Quercetin], the “cell viability z-score within plate” value with FLX1 was 1.1 ± 0.51. Also, in assay [1], the “difference in log2 fold change” value is -0.0725.

Take `Cc1cc2c(F)c(Oc3ncnn4cc(OC[C@@H](C)O)c(C)c34)ccc2[nH]1`: the “cell viability z-score within plate” value in the assay with FLX1 was -1.45 ± 0.81. The “difference in log2 fold change” value in assay [1] stood at 0.515.

For the compound `Cc1cc(Nc2nc(N[C@@H](C)c3ccc(F)cc3)c(C#N)cc2F)n[nH]1`, the “cell viability z-score within plate” value with FLX1 came out at 0.513 ± 0.61. Further, in assay [1], the “difference in log2 fold change” value is -0.0432.

As to `COc1ccc(F)c(F)c1C(=O)c1cnc(NC2CCN(S(C)(=O)=O)CC2)nc1N`, the “cell viability z-score within plate” value in the assay on FLX1 was 0.272 ± 0.44. Also, the “difference in log2 fold change” value in assay [1] was 0.247.

As for `COc1cc2nccc(Oc3ccc(NC(=O)Nc4cc(C)on4)c(Cl)c3)c2cc1OC` [Tivozanib (AV-951)], in the assay with FLX1, the “cell viability z-score within plate” value was -0.573 ± 0.16. The “difference in log2 fold change” value in assay [1] was -0.0533.

In the case of `Cc1ccc(NC(=O)c2cccc(N(C)C)c2)cc1NC(=O)c1ccc(O)cc1`, the “cell viability z-score within plate” value in the assay on FLX1 was -0.188 ± 0.87. Further, the “difference in log2 fold change” value in assay [1] was found to be 0.402.

Regarding `O=C(Nc1c[nH]nc1-c1nc2ccc(CN3CCOCC3)cc2[nH]1)NC1CC1`, the “cell viability z-score within plate” value in the assay with FLX1 stood at 0.178 ± 0.39. Besides, the “difference in log2 fold change” value in assay [1] is 0.115.

As to `CC(C)(C)c1nc(-c2cccc(NS(=O)(=O)c3c(F)cccc3F)c2F)c(-c2ccnc(N)n2)s1`, the “cell viability z-score within plate” value in the assay on FLX1 stood at 0.0787 ± 0.036. Also, the “difference in log2 fold change” value in assay [1] came out at 0.264.

On to `Cc1cc2c(F)c(Oc3ncnn4cc(OC[C@@H](C)OC(=O)[C@H](C)N)c(C)c34)ccc2[nH]1`, for which the “cell viability z-score within plate” value in the assay on FLX1 came out at 0.531 ± 0.22. Besides, in assay [1], the “difference in log2 fold change” value worked out at 0.461.

`Cc1cc(Nc2ncc(Cl)c(Nc3ccccc3S(=O)(=O)C(C)C)n2)c(OC(C)C)cc1C1CCNCC1` [Ceritinib (LDK378)]: the “cell viability z-score within plate” value in the assay with FLX1 is 0.337 ± 0.65. In addition, the “difference in log2 fold change” value in assay [1] is 0.032.

Regarding `Fc1cc(-c2cccc3ncc(-c4cnn(C5CCNCC5)c4)nc23)cc(F)c1CN1CCOCC1`, the “cell viability z-score within plate” value in the assay on FLX1 was -1.08 ± 1.1. Moreover, the “difference in log2 fold change” value in assay [1] turned out to be 0.246.
